Source: PubChem
FECH block: inhibitors of human ferrochelatase, primary screen, biochemical, purified FECH, Ni-mesoporphyrin absorbance | Ferrochelatase, mitochondrial (Homo sapiens), P22830 | Ni-mesoporphyrin absorbance 550 nm | calls only at 10 µM (by protocol) | 20,000 tested, 3.3% active;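 active means enzyme reaction rate more than 3 SD below the solvent-only control wells on the same plate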;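 further: lower slope than DMSO wells means FECH inhibition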
Target sequence (P22830 whole entry, looked up): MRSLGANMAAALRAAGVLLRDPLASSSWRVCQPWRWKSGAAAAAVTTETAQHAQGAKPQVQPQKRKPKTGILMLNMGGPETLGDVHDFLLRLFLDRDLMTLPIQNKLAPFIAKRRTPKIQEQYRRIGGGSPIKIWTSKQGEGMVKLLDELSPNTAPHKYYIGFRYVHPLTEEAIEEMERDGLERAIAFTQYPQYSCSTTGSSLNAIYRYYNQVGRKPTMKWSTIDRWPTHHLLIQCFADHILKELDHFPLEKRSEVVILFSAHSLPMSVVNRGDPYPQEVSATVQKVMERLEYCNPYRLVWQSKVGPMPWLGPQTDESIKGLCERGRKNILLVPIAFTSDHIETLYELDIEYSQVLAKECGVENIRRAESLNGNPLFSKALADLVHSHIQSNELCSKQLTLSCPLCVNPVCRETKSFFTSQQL
An asterisk follows results filed as active; i = inactive; + = active, no number. This is one part of a sample in which hits are shown more often than they occur.

SMILES | FECH block
CC(C(=O)NCc1cnc2c(c1)CCC2)n1cnc2ccccc21 (stereo not given) | i
Cc1cc(C)cc(C(=O)Nc2ccc(Nc3nc(C)cc(N(C)C)n3)cc2)c1 | +
CCS(=O)(=O)N1CCN(c2nc(C)cc(N3CCCCC3)n2)CC1 | i
CSc1nc(NCc2ccc(Cl)cc2)c(C#N)c(-c2ccccc2)n1 | i
O=C(NCCc1nc(-c2ccncc2)n[nH]1)C1(c2ccccc2F)CC1 | i
Cc1cccc(Cn2c(CNS(=O)(=O)c3cccc(Cl)c3)nc3cccnc32)c1 | i
COc1cccc(CN2CCCC(O)(CNCC(F)F)C2=O)c1OC (stereo not given) | i
Cc1ccc(C2=CC(c3ccccc3Cl)n3nc(NS(=O)(=O)c4ccc(C)cc4)nc3N2)cc1 (stereo not given) | i
CCn1c(=O)n(Cc2ccncc2)c(=O)c2cnc(-c3ccc(OC)cc3)nc21 | +
CCC(=O)Nc1nc2n(n1)C(c1ccc(F)cc1)C=C(c1ccccc1)N2 (stereo not given) | i
CC(C)(C)CNC(=O)c1nc[nH]c1C(=O)NCC(C)(C)C | i
CCN(c1nc2nc(C)cc(C)n2n1)S(=O)(=O)c1ccc(Cl)cc1 | i
CN(C)CC1(O)CCCN(C(=O)c2ccc(CO)o2)C1 (stereo not given) | i
CCOC(=O)N1CCC(N2CCC3(CCNC(=O)CC3)CC2)CC1 | i
NS(=O)(=O)c1ccc(NC(=O)c2csnn2)cc1 | i
CCc1ccc(C2=C(C)C(=O)N(CC(=O)Nc3ccc(C)c(F)c3)S2(=O)=O)cc1 | i
Cc1cccc(-c2nc3nc(CN4CCN(c5ccccc5)CC4)cc(=O)n3[nH]2)c1 | i
Cc1nc(CCC(=O)N2CCc3c(nc(N(C)C)nc3N(C)C)C2)n[nH]1 | i
COc1ccc(-n2c(CN3CCN(S(=O)(=O)c4ccc(C(C)C)cc4)CC3)nc3cccnc32)cc1 | i
Cc1ccc(CN2CCCN(CC(=O)Nc3ccc4c(c3)OCO4)S2(=O)=O)cc1 | i
COc1ccc(Cl)cc1NCc1cc(=O)n2[nH]c(NCc3ccc(F)cc3)nc2n1 | i
Cc1ccc(Cl)cc1NC(=O)N1CCC(n2cnc3cccnc32)CC1 | i
O=S(=O)(NCc1nc2cccnc2n1C1CCCCC1)c1ccc(Cl)cc1 | i
FC(F)(F)CCc1ccnc(NCc2cnc3c(c2)CCC3)n1 | i
CN1CCN(c2ncccc2CNC(=O)c2n[nH]c3c2CCC3)CC1 | i
SMILES | FECH block
CCc1c(C)nc2ncnn2c1Sc1ccc(NC(=O)Nc2cc(C)ccc2OC)cc1 | i
Cc1ccc(NCc2cc(=O)n3[nH]c(NCc4ccccc4Cl)nc3n2)cc1 | +
Cc1ccc(Nc2nc(N3CCC(C)CC3)nc3c2cnn3-c2ccccc2)cc1C | i
Cc1ccc(C2=CC(c3ccc(Cl)cc3)n3nc(NC(=O)c4ccco4)nc3N2)cc1 (stereo not given) | +
COc1cc(CN2CCCN(c3ccnc(C)c3)CC2)cc(Cl)c1O | i
CCCc1cc(=O)n2[nH]c(CNc3cc(Cl)ccc3OC)nc2n1 | i
Cc1ccc(Cl)cc1NC(=O)CN1CCCN(Cc2ccccc2Cl)S1(=O)=O | +
Cc1ccc(-c2ncc3c(=O)n(Cc4ccc(F)cc4)c(=O)n(C)c3n2)cc1 | i
COc1cccc(NCc2cc(=O)n3[nH]c(NCc4ccccc4Cl)nc3n2)c1 | +
CCC1=NOC(C(=O)NCc2csc(-c3cnccn3)n2)C1 (stereo not given) | i
O=C(CN1CCN(Cc2ccc(F)cc2Cl)S1(=O)=O)Nc1ccc(Br)cc1 | i
CCc1ccccc1NC(=O)NCCn1c(-c2ccncc2)nc2cccnc21 | i
C=CCNC(=O)COc1nc(CC)nc2onc(-c3ccc(F)cc3)c12 | i
CC(CCc1ccccc1)NC(=O)CN1c2ccc(F)cc2-c2ccccc2S1(=O)=O (stereo not given) | +
Cc1nnsc1C(=O)N1CCc2c(nc(-c3ccncc3)nc2N(C)C)C1 | i
O=C(NCc1cccnc1-n1ccnc1)C1CCCc2c1[nH]c1ccccc21 (stereo not given) | i
Cc1ccc(Cn2c(CCNC(=O)Nc3ccc(C)c(F)c3)nc3cccnc32)cc1 | i
Cc1nc(CCN)cc(N(C)Cc2sccc2C)n1 | i
CCCCSCCCNC(=O)c1cc2n(n1)CC(C)(C(=O)NCc1ccc(F)cc1)N(C)C2=O (stereo not given) | i
CCCc1nc2nc[nH]n2c(=O)c1NC(=O)Nc1ccc(C)c(F)c1 | i
Cc1ccc(Nc2cc(C)nc(Nc3ccc(NC(=O)CCCc4ccccc4)cc3)n2)cc1 | i
CN1CC(=O)N(CC(=O)Nc2ccc3c(c2)OCO3)c2ccccc2C1=O | +
Cc1ccc(NC(=O)CN2CCN(Cc3ccccc3F)S2(=O)=O)c(C)c1 | i
Cc1ccc(O)c(CN2CCN(Cc3ccco3)C(CCO)C2)n1 (stereo not given) | i
NS(=O)(=O)c1ccc(CCNC(=O)c2cc(-c3ccc(Cl)cc3)on2)cc1 | i
Cc1ccc(C(=O)Nc2nc3n(n2)C(c2ccc(Cl)cc2)C=C(c2ccccc2)N3)cc1 (stereo not given) | i
CCc1cccc(C)c1NC(=O)CSC1=NS(=O)(=O)c2ccccc2N1CC | +
Cc1cc(C)c(CNC(=O)c2ccc(C)c(NC(=O)C3CC3)c2)c(C)c1 | i
Cc1ccn2c(=O)cc(COc3cccc(NC(=O)COc4ccccc4Cl)c3)nc2c1 | i
